Data on nine molecules can be found in PubChem BioAssay.

A word on the inhibition: it is the change of the read-out against control, counted positive when it falls.

Molecules are shown by their SMILES. Values without a mark were called inactive. Active and inactive are the calls of the source. Unless noted, no stated cut-off is given here; in the data, active means inhibition above about 44%; inactive means the rest.

A short description of assay [1]: StAR promoter reporter inhibitors, counter-screen for LRH-1 inverse agonist project, cell-based, luminescence, high throughput (AID 651611; in the data active means inhibition above about 28%). Conditions: StAR promoter luciferase reporter counterscreen, at 3.6 µM, hits give high values. On the technique in general: The purpose of a counterscreen is to sort out artefacts and off-target activity.
For assay [2], the target named is Nuclear receptor subfamily 5 group A member 2 (Homo sapiens) (UniProt O00482). The assay can be described thus: NR5A2 activity suppression in reporter cells – cell-based, luminescence, confirmation (AID 651613; in the data active means inhibition above about 42%;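 further: HEK293T cells co-transfected with LRH-1 and StAR promoter luciferase reporter; 0% = vehicle wells and 100% = parental cells lacking receptor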). Conditions: cell-based LRH-1 luciferase reporter, inverse agonism; at 3.6 µM; hits give high values. (In general: Reporter assays use an easily measured gene product as a stand-in for the process of interest.)
Sequence of Nuclear receptor subfamily 5 group A member 2 (Homo sapiens) (O00482 whole entry, looked up): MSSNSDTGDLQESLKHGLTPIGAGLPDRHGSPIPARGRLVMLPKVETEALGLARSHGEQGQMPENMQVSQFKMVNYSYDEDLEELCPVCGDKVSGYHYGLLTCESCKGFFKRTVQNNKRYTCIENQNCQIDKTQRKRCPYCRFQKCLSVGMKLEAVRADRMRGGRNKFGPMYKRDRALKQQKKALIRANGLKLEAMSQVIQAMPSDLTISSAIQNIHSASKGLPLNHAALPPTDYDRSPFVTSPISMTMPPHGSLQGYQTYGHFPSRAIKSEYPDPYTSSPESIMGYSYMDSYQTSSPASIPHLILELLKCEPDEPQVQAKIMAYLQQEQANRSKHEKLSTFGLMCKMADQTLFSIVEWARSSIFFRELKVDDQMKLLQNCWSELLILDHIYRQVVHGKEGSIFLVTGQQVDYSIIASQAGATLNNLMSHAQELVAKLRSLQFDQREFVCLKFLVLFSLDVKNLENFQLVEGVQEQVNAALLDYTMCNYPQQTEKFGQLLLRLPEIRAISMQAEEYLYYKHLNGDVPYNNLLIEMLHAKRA

Assay [3] deals with Steroidogenic factor 1 (Homo sapiens) (UniProt Q13285). The assay can be described thus: inverse agonism at SF1 nuclear receptor – cell-based, luminescence, high throughput, counter-screen for LRH-1 inverse agonist project (AID 651614).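 Further: cells cotransfected with StAR promoter reporter and SF1 expression vector; 0% = vehicle on cells with receptor and 100% = vehicle on cells lacking receptor.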 Conditions: cell-based SF1 luciferase reporter, at 3.6 µM, hits give high values.
Sequence of Steroidogenic factor 1 (Homo sapiens) (Q13285 whole entry, looked up, the tested form may be a part): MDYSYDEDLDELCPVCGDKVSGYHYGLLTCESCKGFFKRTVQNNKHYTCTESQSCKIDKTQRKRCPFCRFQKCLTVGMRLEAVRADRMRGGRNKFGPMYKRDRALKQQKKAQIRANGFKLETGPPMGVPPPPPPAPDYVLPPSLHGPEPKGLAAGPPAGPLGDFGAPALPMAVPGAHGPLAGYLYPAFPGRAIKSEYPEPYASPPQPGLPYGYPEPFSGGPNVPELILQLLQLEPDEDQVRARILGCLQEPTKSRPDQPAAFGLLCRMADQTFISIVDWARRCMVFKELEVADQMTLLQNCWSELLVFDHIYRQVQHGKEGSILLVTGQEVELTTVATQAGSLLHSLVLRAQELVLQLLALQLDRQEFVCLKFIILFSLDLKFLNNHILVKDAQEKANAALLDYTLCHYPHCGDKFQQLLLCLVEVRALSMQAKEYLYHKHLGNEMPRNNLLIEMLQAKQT
Assay [4] is described as follows: compounds suppressing VP16-driven luciferase signal – cell-based, luminescence, high throughput, counter-screen for LRH-1 inverse agonist project (AID 651615; in the data active means inhibition above about 33%). Conditions: Gal4-VP16 luciferase reporter cells, at 3.6 µM, hits give high values.

`CCc1cc(=O)oc2c(C)c(OCC(=O)NCCCN3CCOCC3)ccc12`: the inhibition in assay [1] is 3.94%; in assay [2], 48.7% (active); in assay [3], 42.6%; in assay [4], 2.03%.

On to `COc1cc([N+](=O)[O-])ccc1NC(=O)C[n+]1ccccc1`, for which the inhibition in assay [1] is 15.1%; in assay [2], 58.8% (active); in assay [3] it was 55.6% (active); in assay [4] it was 3.98%.

Take `C#Cc1cccc(Nc2nc(NC(C)C)nc3ccsc23)c1`: the inhibition in assay [1] is 17.7%; in assay [2], 63.6% (active); in assay [3] it was 60.9% (active); in assay [4] it was 20.3%.

For the molecule `CCOC(=O)C(C)Oc1cccc2c(=O)n(CC(=O)Nc3ccc(OCC)cc3)ccc12` (stereo unspecified), the inhibition in assay [1] was 4.74%; in assay [2] it was 60.1% (active); in assay [3], 58.8% (active); in assay [4], -11.2%.

Turning to `CCOc1ccc(CCNC(=O)COC(=O)c2c(C)nn(-c3ccccc3)c2C)cc1OCC`, the inhibition in assay [1] is 3.09%; in assay [2] it was 41.6% (active); in assay [3] it was 28.1%; in assay [4], 2.25%.

On to `O=C(COC(=O)Cc1ccc(F)cc1)NCCc1ccccc1`, for which the inhibition is 3.74% in assay [1], 37.8% in assay [2], 36.3% in assay [3] and -0.51% in assay [4].

For the molecule `C=CCOc1ccccc1CN(C(=O)CCl)c1ccc2c(c1)OCO2`, the inhibition in assay [1] is 7.87%; in assay [2], 68.8% (active); in assay [3], 53.5% (active); in assay [4], -54.5%.

Take `CC(=O)N1CCc2c(sc(NC(=O)c3ccc([N+](=O)[O-])o3)c2C#N)C1`: the inhibition is -28.6% in assay [1], 36% in assay [2], 43.8% (active) in assay [3] and -119% in assay [4].

Take `Cc1cc(C(=O)NC2CCCc3c2cnn3-c2cccc(C)c2C)n(C)n1` (stereo unspecified): the inhibition in assay [1] is 33.4% (active); in assay [2], 68.2% (active); in assay [3], 58.4% (active); in assay [4] it was 59.1% (active).
